The source of these data is PubChem BioAssay (NCI).

Structures are written as SMILES. About 83,000 compounds went through this panel and 20% of them were active in at least one assay; those are over-represented in the sample as a whole.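 For each line, cells grew in 96-well plates with the test compound present at a single concentration for 48 hours.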 Values without a mark were called inactive. The source made the active and inactive calls. How the source made its calls: active means growth percent below 10; inactive means the rest.

This test has as its system HOP-62 NSCLC. Briefly: NCI-60 one-dose screen, 48 h (100 = growth as untreated, 0 = no growth, -100 = all killed). As to conditions: 10 µM unless noted.
As to `COc1ccc(-c2cc(NC(=O)Nc3ccc4ncsc4c3)no2)cc1`, the growth is 111%.

For the compound `O=[N+]([O-])c1ccccc1/C=N\NC(=S)N/N=C/c1ccccc1[N+](=O)[O-]`, the growth is 56.5%.

Turning to `O=C1c2cc3c(cc2-c2c1c1ccc(F)cc1c(=O)n2C[C@H](O)[C@H](O)[C@H](O)CO)OCO3`, the growth is -23.1% (active).

Regarding `Cc1ccc2c(C(C[N+](=O)[O-])c3ccccc3F)c(-c3ccccc3)[nH]c2c1` (stereo not drawn), the growth was 36.2%.

Turning to `COc1ccc(CCNc2nc(SC)nc(-c3cccc([N+](=O)[O-])c3)c2C#N)cc1OC`, the growth was 67.6%.

Consider `O=C(CCN1C(=O)/C(=C/c2ccc(Cl)cc2)SC1=S)NCCCN1CCOCC1`, for which the growth is 101%.

In the case of `Cc1nn(-c2cc(=O)[nH]c3ccc(Cl)cc23)c(N)c1C#N`, the growth was 94.9%.

On to `COC[C@H](C)n1c(C2CCOCC2)nc2cnc3cc(-c4c(C)noc4C)c(OC)cc3c21`, for which the growth is 39.8%.

Regarding `COc1cc(C(=O)Oc2ccccc2OC(=O)c2cc(OC)c(OC)c(OC)c2)cc(OC)c1OC`, the growth is 88.1%.

`COc1ccc(/C=C\c2cc(OC)c(OC)c(OC)c2)cc1OCC(=O)Nc1ccc2nc(C)sc2c1`: the growth was 44.4%.

For `COc1cc2c(cc1O)CC[C@@H]1[C@@H]2CC[C@]2(C)[C@@H](OCCCN(C)C)CC[C@@H]12`, the growth was -57.8% (active).

For the compound `CC(=O)Oc1ccc(Cl)cc1CN(C(C)=O)C1CCCCC1`, the growth is 102%.

Consider `O=C(/C=C/c1cccc([N+](=O)[O-])c1)c1ccc(O)c(CN2CCN(c3cc4c(cc3F)c(=O)c(C(=O)O)cn4C3CC3)CC2)c1`, for which the growth is 43.7%.
